Source: PubChem BioAssay (National Center for Advancing Translational Sciences (NCATS))
HCMV antiviral – inhibitors of human cytomegalovirus | actives 4.5% (n = 410,000) | activity change, negative = inhibition, % at 57.5 µM | AID 1259415 | HFF cells, HCMV-luciferase reporter, 72 h; stronger effect = lower value; in the data active = activity change below about -60%; inconclusive = no clear call, values can overlap the other calls; inactive = above about -39%
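Luciferase read-out from HCMV-luciferase-infected HFFs (MOI 1 PFU/cell) 72 h post infection at 37C; compounds added after 16 h cell attachment; activity normalized between buffer-only basal and Salinomycin (10uM) inhibitor controls.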
Pf growth 96h – P. falciparum growth inhibition at 96 hours | Potency, µM (series often up to 28.7 µM), inactives show at the highest dose activity change, negative = inhibition, actives largely listed as inhibitors | P. falciparum luciferase reporter growth, 96 h | actives 6.9% (n = 320,000); note: potency is the fitted concentration of half-maximal effect
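Luminescence readout: decreased luciferase signal marks inhibited growth of reporter-expressing P. falciparum in infected red cells (2% hematocrit, 0.05% parasitemia final), exposed to compound two generations (96 h, 37 C, 5% CO2).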
LASV entry inh – Lassa virus entry inhibition; Potency, µM (top dose mostly 37.9 µM), inactives show at the highest dose activity change, negative = inhibition, most hits filed as inhibitors; actives 1.2% (n = 300,000); AID 540256; Lassa virus pseudotype entry inhibition, cell reporter; calls by dose curve; tested in HEK293 cells; note: potency is the fitted concentration of half-maximal effect; nearly all actives have a fitted effect of over 50% in size
HCV inh – blocks hepatitis C virus; Huh7.5.1 HCVcc-Cre infection, luciferase reporter, 44 h; Potency, µM (doses to about 41.8 µM), for the others: at the highest dose activity change, negative = inhibition, hits mostly inhibitors; actives 3.4% (n = 340,000); note: potency is the fitted concentration of half-maximal effect
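Antiviral activity was scored by luciferase reporter output from cells infected with HCVcc-Cre (~0.5 moi) in presence of compound, 44 h infection period, cells seeded 1,000/well 4 h prior.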
Pf growth 48h – inhibits P. falciparum growth in the first generation, 48 h; P. falciparum luciferase growth in erythrocytes, 48 h; Potency, µM (highest dose often 28.7 µM), without a hit: top-dose activity change, negative = inhibition, most hits filed as inhibitors; actives 5.9% (n = 310,000); note: potency is the fitted concentration of half-maximal effect
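Luciferase-expressing parasites in RBCs, 2% Hct / 0.1% parasitemia final; RPMI 1640 + 0.5% Albumax; 37 C, 5% CO2, one generation; luminescence read-out, lower signal = inhibition.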
Marburg entry inh – Marburg virus entry inhibition. Marburg virus pseudotyped entry inhibition, cell reporter. Potency, µM (top dose mostly 37.8 µM), for inactives: at the top dose activity change, negative = inhibition, hits mostly inhibitors. actives 1.8% (n = 300,000). AID 540276; calls by dose curve; tested in HEK293 cells; note: potency is the fitted concentration of half-maximal effect
Numbers without * were called inactive; u = inconclusive; x = not tested or not shown; [ ] = another dose, or the depositor's remark. In the library only some 14% were active in any assay of this set; here they are far more common. Unless noted, calls come from the whole dose curve; as a rule, active = well fitted inhibition curve with a large enough effect; inconclusive = small, poorly fitted or top-dose-only effect, or another doubt; inactive = no such curve, though single readings can be large or run the other way. % is set by controls: 0 for no effect and ±100 for the full control effect.

SMILES	HCMV antiviral	Pf growth 96h	LASV entry inh	HCV inh	Pf growth 48h	Marburg entry inh
Cn1c(N)c(C(=O)COC(=O)/C=C/c2cccc(F)c2)c(=O)n(C)c1=O	-29.3	-83.5%	-7.7%	23.9%	11.7µM*	-13.1%
O=C(COC(=O)c1ccc(CO)cc1)Nc1ccc2ccccc2c1	21.7	18.6%	x	5.0%	0.0%	x
OC1CCN(c2c3c(nc4cc(-c5ccc(Cl)cc5)nn24)CCC3)CC1	-10.1	48.6%	-11.8%	u	-19.7%	-1.1%
Cc1csc2c(N3CCN(C(=O)NC(C)(C)C)CC3)ncnc12	-37.3	0.0%	-15.1%	u	-0.5%	6.9%[46.1 µM]
CCOCCCN(C(=O)Nc1ccc(Cl)cc1)C1CCN(C(C)=O)CC1	9.0	x	3.2%[46.1 µM]	x	x	x
Cc1ccc(N2C(=O)CSC2c2cccs2)cc1 (stereo not drawn)	-6.2	0.165µM*	8.8%	-1.9%	0.5%	1.5%
COc1ccc2nc(NC(=S)N(C)C)sc2c1	u	x	u	u	-0.3%	10µM*
COc1ccc(NC(=O)C(NC(=O)Cc2cccs2)c2ccccc2)cc1 (stereo not drawn)	-67.7*	20.7%	-0.9%	2.1%	16.3%	u
COc1cccc(COc2nc3c(c(=O)n(C)c(=O)n3C)n2C)c1	15.8	4.15µM*	2.8%	u	23.3%	12.3%
COc1cccc(NC(=O)CSc2nc(-c3ccccc3Cl)nc3c2Cc2c(CO)cnc(C)c2O3)c1	13.9	x	-8.7%[46.1 µM]	x	x	x
CC(C)c1cc(CN2CCN(CCC#N)CC2)cc(C(C)C)c1O	42.1	u	u	16.6%	2.33µM*	2.5%
CCOc1ccc(NC(=O)CSc2oc(-c3ccco3)nc2S(=O)(=O)c2ccccc2)cc1	5.1	x	-0.9%[46.1 µM]	x	x	25.8%[46.1 µM]
CCOC(=O)CSc1nc(Cc2ccccc2)nc2ccccc12	-66.3*	14.9%	-1.5%[46.1 µM]	-21.1%	-19.8%	3.7%[46.1 µM]
O=C(c1ccccc1Oc1ccc(C(F)(F)F)cc1[N+](=O)[O-])N1CCOCC1	-31.2	u	3.7%	5.5%	-10.0%	-7.9%
Cc1ccc(S(=O)(=O)CCC(=O)N(C)C2CCCCC2)cc1	27.3	-14.5%	-2.2%	x	8.0%	17.1%
Cc1cc(Cl)ccc1NC(=O)CN(c1ccccc1Br)S(C)(=O)=O	2.5	x	u	x	x	x
COC(=O)C1=CN(c2cccc(Cl)c2)C=C(C(=O)OC)C1c1cccc(OC)c1	-2.0	53.9%	u	u	11.7µM*	u
COc1ccc(C(=O)C2CCCN(Cc3cn(C)nc3-c3ccccc3)C2)cc1F (stereo not drawn)	-8.7	9.28µM*	x	-25.4%	u	x
Cc1ccc(-c2csc3nc(SCC(=O)N(C)C)n(Cc4ccccc4)c(=O)c23)cc1	37.2	u	u	31.6µM*	13.1µM*	u
CCOc1cc(NC(=S)NCCCOC)c(OCC)cc1NC(=O)c1cccs1	-16.2	28.6%	-11.1%	-12.3%	-1.2%	14.4%
CCN(CC)c1ccc(/C=N/NC(=O)c2ccc3nc[nH]c3c2)c(O)c1	x	u	u	5.01µM*	u	u
COc1ccc2nc(N3CCN(C(=O)c4ccc5ncsc5c4)CC3)sc2c1	u	u	-13.0%	-28.5%	u	-5.4%[46.1 µM]
O=C(N/N=C/c1cccnc1)c1cccc(Br)c1	11.4	6.57µM*	x	18.5%	5.3%	x
COc1ccccc1NS(=O)(=O)c1cccc(NS(=O)(=O)c2ccc(Cl)c(C(=O)O)c2)c1	61.8	x	2.5%	6.6%	x	u
COCCNC(=O)CCn1c(=O)[nH]c2cc(OC)c(OC)cc2c1=O	2.4	x	5.9%[46.1 µM]	x	x	9.0%[46.1 µM]
Cc1ccc(C2CCN(C(=O)Nc3ccc(Cl)c(Cl)c3)C2)cc1 (stereo not drawn)	2.9	x	-3.6%[46.1 µM]	x	x	x
